Hit rate of the full screen: of about 310,000 compounds, about 14,000 (4.5%) showed an effect of 50% or more. Effects have a minus sign here. The sample holds strong results, similar compounds and a random draw of the others, so the mix is not that of the screen.
Molecular target: human ether-à-go-go-related gene (hERG) potassium channel (human, UniProt Q12809)
Assay: primary screen, population patch clamp on CHO cells stably expressing hERG; higher = less effect of the substance
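Further: peak tail current of the secondary pulse compared with the same well before compound.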

human ether-à-go-go-related gene (hERG) potassium channel, sequence (Q12809 whole entry, looked up): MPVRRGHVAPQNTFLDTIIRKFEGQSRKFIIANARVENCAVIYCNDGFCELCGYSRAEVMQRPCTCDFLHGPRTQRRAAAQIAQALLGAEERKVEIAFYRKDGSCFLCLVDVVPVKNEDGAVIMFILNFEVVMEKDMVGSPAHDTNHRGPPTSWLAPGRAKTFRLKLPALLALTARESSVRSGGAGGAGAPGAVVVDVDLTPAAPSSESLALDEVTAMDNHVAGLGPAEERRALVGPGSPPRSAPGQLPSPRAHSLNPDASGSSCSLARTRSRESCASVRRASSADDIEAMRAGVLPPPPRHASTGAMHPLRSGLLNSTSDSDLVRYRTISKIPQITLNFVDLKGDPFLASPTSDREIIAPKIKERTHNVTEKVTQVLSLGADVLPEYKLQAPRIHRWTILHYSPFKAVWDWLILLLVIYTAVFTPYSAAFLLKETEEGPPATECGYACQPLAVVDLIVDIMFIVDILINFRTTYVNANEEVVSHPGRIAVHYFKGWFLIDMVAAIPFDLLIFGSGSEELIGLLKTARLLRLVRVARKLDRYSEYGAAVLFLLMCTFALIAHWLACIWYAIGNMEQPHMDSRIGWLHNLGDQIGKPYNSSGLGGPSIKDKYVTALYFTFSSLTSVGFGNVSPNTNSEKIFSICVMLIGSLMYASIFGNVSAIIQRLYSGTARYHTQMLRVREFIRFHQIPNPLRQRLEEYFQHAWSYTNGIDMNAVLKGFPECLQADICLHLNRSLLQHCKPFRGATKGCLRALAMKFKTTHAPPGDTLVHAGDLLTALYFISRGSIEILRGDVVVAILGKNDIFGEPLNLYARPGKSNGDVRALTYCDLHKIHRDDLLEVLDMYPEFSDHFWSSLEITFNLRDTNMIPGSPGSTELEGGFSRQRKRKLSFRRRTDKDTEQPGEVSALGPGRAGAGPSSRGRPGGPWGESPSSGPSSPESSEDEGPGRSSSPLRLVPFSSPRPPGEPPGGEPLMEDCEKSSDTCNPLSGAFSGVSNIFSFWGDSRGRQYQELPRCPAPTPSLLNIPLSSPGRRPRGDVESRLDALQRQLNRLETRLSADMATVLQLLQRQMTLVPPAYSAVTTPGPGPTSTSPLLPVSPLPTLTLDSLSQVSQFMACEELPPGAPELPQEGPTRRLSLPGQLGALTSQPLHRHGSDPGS

| Structure (SMILES) | hERG current change (%, negative = inhibition) at 10uM |
| --- | --- |
| O=C(N/C(=C\c1ccc([N+](=O)[O-])cc1)C(=O)N1CCCCC1)c1ccccc1 | -76.9% |
| CCS(=O)(=O)c1nc(S(=O)(=O)c2ccc(C)cc2)c(N2CCC3(CC2)OCCO3)s1 | -35.4% |
| COc1ccc(CC(=O)NCC2CCCN(Cc3ccccc3Cl)C2)cc1 (stereo not shown) | 4.3% |
| CCOc1ccc(CCNc2cc(C)nc3ncnn23)cc1OCC | -5% |
| O=C1CC(NNc2nc3ccccc3s2)C(=O)N1c1ccccc1 (stereo not shown) | -1.89% |
| CC(Cc1ccccc1)NCC(=O)Nc1cc(N(C)C)nc2ccccc12.O=C(O)C(=O)O (stereo not shown) | -77.1% |
| Cc1ccc(OCC(=O)NNC(=O)c2ccc(-n3cncn3)c([N+](=O)[O-])c2)cc1 | -2.51% |
| CN1C(=S)SC(/[N+]([O-])=C\c2ccccc2)C1(C)C (stereo not shown) | -15.4% |
| Cc1c(Cl)ccc2c(C(=O)O)cc(-c3ccccc3)nc12 | -1.96% |
| O=S(=O)(c1ccc2c(c1)CCN2)N1CCCC1 | -1.58% |
| CCOc1ccc(/C=N/NC(=O)C2CC2)cc1OC | 18.3% |
| CCN(CC)CCCn1c2c(c(SCC(=O)Nc3cc(OC)cc(OC)c3)nc1=O)CCC2 | -64.4% |
| C=CCn1c(=O)c2ccccc2n2c(SCC(=O)Nc3sc(C(=O)N(CC)CC)c(C)c3C(=O)OCC)nnc12 | -52.3% |
| Cc1cc(C)n2nc(SCc3ccc(F)cc3Cl)nc2n1 | -4.5% |
| Cc1ccccc1NC(=O)CN1CCN(Cc2ccccc2)CC1 | -36.1% |
| Cc1ccc(C2NC(=O)c3c(sc(C)c3C)N2)c(O)c1 (stereo not shown) | -3.45% |
| Cc1c(C(=O)O)sc2c1c(=O)n(Cc1ccccc1)c(=O)n2C | 23.2% |
| CC(C)CCC(CCN1CCOCC1)c1ccc2c(c1)OCO2.Cl (stereo not shown) | -72.9% |
| CCC(=O)Nc1cc(-c2nn(CC(=O)N3CCCCC3)c(=O)c3ccccc23)ccc1N1CCOCC1 | 3.05% |
| COc1ccc(CCNC(=O)c2cc3c(=O)n4ccccc4nc3n(Cc3ccco3)c2=N)cc1OC | -76.6% |
| Cc1ccccc1NC(=O)CN(C)S(=O)(=O)c1ccc(-c2ccc(=O)[nH]n2)s1 | -78.6% |
| O=C(N/N=C/c1cc(Cl)cc([N+](=O)[O-])c1O)C(O)(c1ccccc1)c1ccccc1 | -53% |
| O=C(/C(=N\Nc1ccc(Br)cc1)Sc1nnnn1-c1ccccc1)c1ccccc1 | 13.8% |

| Structure (SMILES) | hERG current change (%, negative = inhibition) at 10uM |
| --- | --- |
| CCN(c1ccccc1)S(=O)(=O)c1ccc(Oc2ccc([N+](=O)[O-])cc2)nc1 | -21% |
| COc1ccc(NS(=O)(=O)c2cc3c(cc2C)NC(=O)CO3)c(OC)c1 | -15.3% |
| COc1ccc(S(=O)(=O)N2CCN(Cc3cccc(OC)c3)CC2)cc1 | -28.6% |
| CCC(=O)Oc1ccc2c(C)cc(=O)oc2c1C | 0.0333% |
| N#CCC(=O)Nc1ccc(C(=O)NCC2(N3CCOCC3)CCCCC2)cc1 | 7.48% |
| COc1ccc(-n2c(C)c(C)c3c(NCCCN(C)C)ncnc32)cc1 | -53.1% |
| Cc1ccc(S(=O)(=O)Nc2cc3c(cc2N2CCOCC2)n(C)c(=O)c(=O)n3C)cc1 | -9.6% |
| O=S(=O)(CCSc1nc2ccccc2o1)c1nc2ccccc2s1 | -5.57% |
| CC(C)N(C(=O)CSc1nnc(CSc2ncccn2)n1C)C(C)C | 32.8% |
| CCc1c(C(=O)Nc2cc(C)cc(C)c2)[nH]c(C)c1C(C)=O | 12.7% |
| CNC(CC(C)C)C(=O)NC1C(=O)NC(CC(N)=O)C(=O)NC2C(=O)NC3C(=O)NC(C(=O)NC(C(=O)O)c4cc(O)cc(O)c4-c4cc3ccc4O)C(O)c3ccc(c(Cl)c3)Oc3cc2cc(c3OC2OC(CO)C(O)C(O)C2OC2C[C@](C)(N)C(O)C(C)O2)Oc2ccc(cc2Cl)C1O (stereo partly shown) | 9.61% |
| NC(=O)c1ccc(Oc2ccc(C(N)=O)cc2)cc1 | 17.5% |
| C(=NCCCN1CCOCC1)c1ccc2c(c1)OCO2 | 15.7% |
| Cc1ccccc1NC(=O)N1CCC(C(=O)c2ccc(F)cc2)CC1 | -16.3% |
| CN1CCN(S(=O)(=O)c2cccc(C(=O)Nc3sccc3C#N)c2)CC1 | -5.03% |
| O=C(CNC(=S)N(Cc1ccccc1)Cc1ccccc1F)NCCc1ccccc1 | 3.73% |
| CCCn1c(SCC(=O)NCc2ccco2)nnc1-c1ccncc1 | 19.9% |
| COc1ccc(-c2cc(C(=O)NCC3CCCO3)c3cc(C)ccc3n2)cc1 (stereo not shown) | -3.03% |
| CC(=O)Nc1ccc(CN2CCC(CO)(CCOc3ccccc3)CC2)cc1 | -69.9% |
| CCn1c(C(=O)N2CCC(C(=O)N3CCN(c4ccccn4)CC3)CC2)cc2sccc21 | -60.5% |
| O=C(CSc1nc2ccccc2c(=O)n1CC1CCCO1)NCc1ccc2c(c1)OCO2 (stereo not shown) | -30.2% |
| O=c1oc2cc(OCc3c(F)c(F)c(F)c(F)c3F)ccc2cc1-c1ccccn1 | 14% |
| Cc1nc2cc(-c3ccc(Cl)cc3)nn2c(C)c1CCC(=O)NC(C)c1ccc2c(c1)OCCO2 (stereo not shown) | -23.8% |
